According to PubChem BioAssay (NCATS):
“And” between values parts separate entries of the source, which are not always exact repeats. Equal values may be shown once. Inconclusive results are not listed. The source made the active and inactive calls. Calls come from the whole dose curve; as a rule, active = well fitted inhibition curve with a large enough effect; inconclusive = small, poorly fitted or top-dose-only effect; inactive = no such curve, though single readings can be large or run the other way. Residues, ends and D or L forms follow the SMILES beside them.

test: BET inhibitor-based combinations targeting novel dependencies in MECOM-rearranged (r) AML: OCI-AML3 cell line (AID 2202232); settings: CellTiter-Glo luminescence, 48 h; Potency: OCI-AML3 viability; series mostly up to 46 µM; note: nearly all actives have a fitted effect of over 35% in size
Text: Ecotropic viral insertion site 1 (EVI1) is located on chromosome 3q26.2 as part of the MECOM (MDS and EVI1 complex) locus. Under normal hematopoiesis, EVI1 is a regulator of hematopoietic stem cell maintenance and self-renewal and EVI1 levels decrease as the cells differentiate. In approximately 5-10% of de novo acute myeloid leukemia (AML) EVI1 is aberrantly expressed, including Chromosomal inv(3)(q21;q26.2) or t(3;3)(q21;q26.2) alterations (MECOM-r) that account for about 50% of AML with EVI1 overexpression 31. AMLs with high levels of EVI1 have a poor prognosis and an overall survival time averaging between 10-14 months. EVI1 overexpression confers resistance in leukemia cells, highlighting the need to develop new targeted therapies for EVI1 overexpressing AMLs.
Here, we performed an unbiased chemical drug screening by evaluating the single agent activity of a collection of 2,480 oncology-focused, approved and investigational drugs (NCATS Mechanism Interrogation Plates, MIPE v5.0) against a panel of seven AML cell lines. These included four MECOM-r cell-lines (AML-191, AML-194, UCSD-AML1 and HNT-34) and three non-MECOM-r AMLs (MV4-11, OCI-AML3 and SET-2). Exploiting the mechanistic redundancy built in the library, we identified target-level sensitivities in MECOM-r AML cells and relative activity as compared to other AML subtypes.
A collection of 2480 mechanistically annotated dugs (MIPE v5.0) was used to screen four 3q26.2 rearranged AML cell lines and three non-3q26.2 rearranged AML cell lines. This library purposely exploits redundancy by including multiple inhibitors of key onco-targets, while simultaneously encompassing mechanistic diversity, targeting more than 800 distinct mechanisms of action. Briefly, cells were seeded in 5 uL of growth media using a Multidrop Combi dispenser into 1536 well white polystyrene tissue culture treated plates (Corning) at a density of 500cells/well. For each cell-line, for each of the 2480 drugs in MIPE v5.0 library, an 11-point dose curve was generated via a 1536 pin-tool. Plates were incubated for 48 hr at standard incubator conditions, covered by a stainless steel gasketed lid to prevent evaporation. Cell viability was determined by luminescence based, Cell Titer Glo assay (Promega). In detail, 3 uL of Cell Titer Glo were added to each well and plates were incubated at room temperature for 15 min with a stainless-steel lid in place. Luminescence readings were taken using a Viewlux (PerkinElmer) with a 2 s exposure time per plate. Compound dose-response curves were normalized to DMSO and empty well controls on each plate. Quantitative drug activity data from dose-response curves was determined utilizing area Under the Curve (AUC) and Z-transformed AUC (Z-AUC, a mean-centering transformation applied to each individual cell-line screened).
Potency is the fitted concentration of half-maximal effect.

SMILES | Potency
CCOC(=O)c1ncn2c1CN(C)C(=O)c1cc(F)ccc1-2 | inactive
N#Cc1c(O)c2c(-c3ccc(-c4ccccc4O)cc3)csc2[nH]c1=O | inactive
O=C(Nc1ccnc(NC(=O)C2CC2)c1)c1c(Cl)cccc1Cl | 7.42 µM (active)
CCN(CC)CCNC(=O)c1ccc2nc(-c3ccccc3)c(-c3ccc(CN4CCC(n5c(=O)[nH]c6ccccc65)CC4)cc3)nc2c1 | 8.33 µM (active)
COC(=O)[C@H](Cc1ccccc1)NC(=O)[C@@H](N)CC(=O)O (H-Asp-Phe-OMe) | inactive
CCCn1c(=O)c2[nH]c(-c3cnn(Cc4cccc(C(F)(F)F)c4)c3)nc2n(CC)c1=O | inactive
COc1cc(F)c(F)c(Nc2ccc(I)cc2F)c1NS(=O)(=O)C1(C[C@H](O)CO)CC1 | 0.166 µM (active)
CN1C(=O)c2sccc2N(C)c2nc(Nc3ccc(S(N)(=O)=O)cc3)ncc21 | 1.66 µM (active)
COc1cc(-c2nn(C3CCC(N4CCN(C(C)=O)CC4)CC3)c3ncnc(N)c23)ccc1NC(=O)c1cc2ccccc2n1C (stereo not given) | 7.42 µM (active)
c1ccc(CNc2nc(N3CCOc4ccccc43)nc3c2CCCC3)cc1 | inactive
COc1cc2c(Nc3ccc(Cl)c(Cl)c3F)ncnc2cc1OCC1C[C@@H]2CN(C)C[C@@H]2C1 (stereo not given in full) | 18.6 µM (active) and 13.2 µM (active)
Cc1ccc(C(=O)Nc2ccc(Oc3cc4cnn(C)c4cc3-c3cn[nH]c3)c(F)c2)c(=O)n1-c1ccc(F)cc1 | 5.25 µM (active)
O=C(c1ccc(NS(=O)(=O)c2cccc3cccnc23)cc1)N1CCN(CC2CC2)CC1 | inactive
CCOC(=O)[C@H]1O[C@@H]1C(=O)N[C@@H](CC(C)C)C(=O)NCCC(C)C | 18.6 µM (active)
O=c1c(O)c(-c2cc(O)c(O)c(O)c2)oc2cc(O)cc(O)c12 | inactive
NC(=O)Nc1sc(-c2ccc(F)cc2)cc1C(N)=O | 2.35 µM (active)
CN1CCN(C2=Nc3cc(Cl)ccc3Nc3ccccc32)CC1 | inactive
O=C(O)C(O)Cc1ccc(O)c(O)c1 (stereo not given) | inactive
Cn1c(=O)c(-c2c(Cl)cccc2Cl)cc2cnc(Nc3cccc(C(=O)O)c3)nc21 | 0.235 µM (active)
NCCCCCC(=O)O | 0.0037 µM (active)

SMILES | Potency
CCC[C@H](N[C@H]1CCc2cc(F)cc(F)c2C1)C(=O)Nc1cn(C(C)(C)CNCC(C)(C)C)cn1 | 11.8 µM (active)
COc1cc2c(NC3CCN(C(C)C)CC3)nc(C3CCCCC3)nc2cc1OCCCN1CCCC1 | 18.6 µM (active)
CC(=O)[C@]1(O)Cc2c(O)c3c(c(O)c2[C@@H](O[C@H]2C[C@H](N)[C@H](O)[C@H](C)O2)C1)C(=O)c1ccccc1C3=O | 0.186 µM (active)
COc1cc2c(cc1Cc1cccc(Cl)c1F)c(=O)c(C(=O)O)cn2[C@H](CO)C(C)C | 16.6 µM (active)
CNC(=O)c1nn(C)c2c1C(C)(C)Cc1cnc(Nc3ccc(N4CCN(C)CC4)cc3)nc1-2 | 5.25 µM (active)
Nc1nc(OCc2cc(Br)cs2)c2[nH]cnc2n1 | 9.34 µM (active)
c1coc(CNc2ncnc3nc[nH]c23)c1 | inactive
c1cc(-c2cnn3cc(-c4ccc(N5CCNCC5)cc4)cnc23)c2cccnc2c1 | 16.6 µM (active)
COc1cc(C)c(Sc2cnc(NC(=O)c3ccc(CNC(C)C(C)C)cc3)s2)cc1C(=O)N1CCN(C(C)=O)CC1 (stereo not given) | 20.9 µM (active)
C1Cc2[nH]nc(-c3nn[nH]n3)c2C1 | inactive
CN1CCN2c3ncccc3Cc3ccccc3C2C1 (stereo not given) | inactive
Cc1[nH]c(=O)c(C#N)cc1-c1ccc2nccn2c1 | inactive
O=C(NCc1cccc(O)c1)Nc1nc(-c2ccncc2)cs1 | 14.8 µM (active)
O=C1c2ccccc2-c2n[nH]c3cccc1c23 | 4.68 µM (active)
O=c1cc(-c2ccccc2)oc2cc(O)c(O)c(O)c12 | 7.42 µM (active)
Cc1nc([C@](C)(O)CO)sc1-c1cnc(N)c(O[C@H](C)c2cc(F)ccc2-n2nccn2)c1 | 0.742 µM (active)
COc1cc2nc(-c3cc(F)ccc3O)nc(N[C@@H]3CNC[C@H]3C(C)(C)O)c2cc1OC | 7.42 µM (active)
Cc1ccc2c(c1)C(=O)[C@]1(O)CCN(c3ccccc3)C1=N2 | 18.6 µM (active)
O=C(O)C[C@H](O)C[C@H](O)/C=C/c1c(C2CC2)nc2ccccc2c1-c1ccc(F)cc1 | 1.05 µM (active)
CC(C)C(C)C=CC(C)C1CCC2C3=CC=C4CC(O)CCC4(C)C3CCC21C (stereo not given) | inactive
